KKLEB tox: counter-screen for CF NF-kB inhibitors: cytotoxicity; AID 602141; activity change (cytotoxicity), % at 5 µM; 0.36% of 360,000 active; KKLEB CF airway cells viability, ATPlite luminescence, overnight; hits give low values; cells stimulated with P. aeruginosa culture filtrate;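 active = corrected activity change at or below -50% at 5 µM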
HIF-2a inh: blocks HIF-2a reporter activity; 786-0 RCC cells HIF-2a reporter, luciferase luminescence, overnight; inhibition, % at 18.8 µM; 0.72% of 360,000 active;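 active = inhibition of the luminescence signal of 40% or more relative to plate controls, in a single-dose primary screen at 18.75 µM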
Shn3 inh set2: inhibitors of Schnurri-3 3'UTR reporter in osteoblasts. AID 588674. Clone20 osteoblast Shn3 3'UTR firefly luciferase, 24 h. 0.52% of 360,000 active. inhibition, % at 12.5 µM;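 active = mean inhibition of at least 75% with every replicate also reaching 75%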;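 also: 0% = median of neutral control wells and 100% = pilot-screen positive control compound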
Peg3 promoter: Peg3 promoter activity inhibition; HeLa PEG-Prom luciferase reporter, luminescence, overnight; 1.7% of 360,000 active; inhibition, % at 20 µM;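 active = inhibition of at least 50% at 20 µM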
TRPM1 prom inh: MITF TRPM1 promoter inhibition in SK-MEL-5 cells | SK-MEL-5 TRPM1 promoter luciferase, 24 h | inhibition, % at 12.5 µM | 0.83% of 330,000 active;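 active = mean inhibition across replicates of 60% or more, whatever share of single replicates reaches that level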
CF NFkB block: inhibitors of cystic fibrosis induced NF-kB; KKLEB NF-kB-GFP reporter, PAF-induced, GFP fluorescence overnight; AID 588850; inhibition, % at 5 µM; 0.86% of 360,000 active;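 active = at least 50% inhibition at 5 µM, scaled per plate between neutral and stimulator controls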;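 also: PAF is a Pseudomonas aeruginosa culture filtrate used as stimulus; plate controls were PAF-stimulated DMSO wells for no effect and unstimulated DMSO wells for full effect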
Mdm2 MdmX conf: confirmation of inhibitors of human Mdm2/MdmX interaction, set 2; shares compounds with HIF-2a inh; 99% of 740 active; inhibition, % at 8 µM; SaOS-2 split-luciferase Mdm2/MdmX complementation, luminescence;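 active = mean inhibition of the luminescence signal across two replicates at or above 26 percent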
Target sequence (O15151 whole entry, looked up): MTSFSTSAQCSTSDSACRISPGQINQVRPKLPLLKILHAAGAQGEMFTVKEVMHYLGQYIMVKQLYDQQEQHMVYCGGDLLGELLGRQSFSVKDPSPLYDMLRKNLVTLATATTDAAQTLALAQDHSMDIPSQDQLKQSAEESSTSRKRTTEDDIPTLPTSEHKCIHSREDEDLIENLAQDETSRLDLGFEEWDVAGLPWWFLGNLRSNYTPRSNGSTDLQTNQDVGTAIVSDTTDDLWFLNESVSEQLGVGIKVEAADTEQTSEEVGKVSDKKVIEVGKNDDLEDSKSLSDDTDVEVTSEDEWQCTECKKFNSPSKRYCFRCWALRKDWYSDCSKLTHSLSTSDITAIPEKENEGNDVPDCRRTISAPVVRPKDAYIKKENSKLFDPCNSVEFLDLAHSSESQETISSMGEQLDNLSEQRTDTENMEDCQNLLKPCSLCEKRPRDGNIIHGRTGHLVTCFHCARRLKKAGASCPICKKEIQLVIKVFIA
Target sequence (Q00987 whole entry, looked up): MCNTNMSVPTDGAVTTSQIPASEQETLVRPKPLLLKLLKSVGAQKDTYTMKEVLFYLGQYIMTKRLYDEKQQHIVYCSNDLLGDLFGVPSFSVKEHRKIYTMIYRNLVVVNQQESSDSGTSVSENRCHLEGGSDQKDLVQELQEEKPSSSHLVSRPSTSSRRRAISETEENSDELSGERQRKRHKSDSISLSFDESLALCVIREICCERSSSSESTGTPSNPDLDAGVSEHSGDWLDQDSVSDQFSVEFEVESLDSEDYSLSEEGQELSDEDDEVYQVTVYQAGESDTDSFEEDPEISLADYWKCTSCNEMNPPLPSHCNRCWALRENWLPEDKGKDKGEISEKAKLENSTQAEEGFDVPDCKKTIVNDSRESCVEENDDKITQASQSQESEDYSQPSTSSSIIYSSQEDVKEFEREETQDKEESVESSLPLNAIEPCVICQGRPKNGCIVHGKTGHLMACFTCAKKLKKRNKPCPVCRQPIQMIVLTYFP
HIF-2a conf: HIF-2a inhibition, single concentration confirmation. 786-0 RCC cells, HIF-2a luciferase reporter luminescence, overnight. shares compounds with HIF-2a inh. inhibition, % at 18.8 µM. 56% of 1,800 active;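 active = mean inhibition across four replicates of at least 40 percent at the single tested concentration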
HIF-1a counter: inhibits HIF-1a reporter, a counter-screen for HIF-2a inhibitors; inhibition, % at 18.8 µM; MiaPaCa-2 HIF-1a luciferase reporter, desferoxamine, overnight; 72% of 1,800 active; shares compounds with HIF-2a inh;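 active = mean inhibition of the reporter signal across four replicates at the single tested dose of 50% or more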
* hit, by the source's call; . = no result shown. Hits are enriched below; roughly 2.7% of the tested compounds scored in any of these assays.

SMILES	KKLEB tox	HIF-2a inh	Shn3 inh set2	Peg3 promoter	TRPM1 prom inh	CF NFkB block	HIF-2a conf	HIF-1a counter	others
O=C(CN1C(=O)c2ccccc2S1(=O)=O)c1ccccc1Cl	-6.8	48.4*	63.0	41.2	77.6*	11.7	75.5*	67.8*
COc1cccc(-c2ccc3ncnc(N(C)Cc4ccco4)c3c2)c1	-11.4	5.6	8.7	6.0	6.3	48.6	.	.
CN(Cc1ccccc1F)C(=O)CNC(=O)Cc1cccc2ccccc12	0.6	13.1	-7.5	-2.2	0.3	0.7	.	.
O=C(Nc1ccc2oc(-c3ccncc3)nc2c1)c1cccs1	9.6	-112.1	-10.7	-92.9	-35.2	-12.3	.	.
O=C(Cc1cccs1)NC(c1ccccc1)c1ccccc1	-8.6	-25.7	-7.0	-20.2	-9.4	5.0	.	.
COc1c(Cl)cc(Cl)cc1/C=C/C(=O)c1ccc(NC(=O)c2cccs2)cc1	-82.1*	87.3*	68.9	100.3*	68.1*	87.5*	-96.5	107.1*	Mdm2 MdmX conf=99.5*
Cc1cccc(CCNC(=O)C2CCN(S(=O)(=O)N3CCOCC3)CC2)c1	3.0	8.1	-0.3	-9.2	-7.1	0.8	.	.
O=C1/C(=C/c2ccc(S(=O)(=O)O)cc2S(=O)(=O)O)CCc2ccccc21	.	8.4	.	.	.	.	.	.
COc1ccc(C(=O)Nc2nc3ccccc3[nH]2)cc1	-28.8	48.7*	17.3	41.4	44.0	10.8	63.8*	67.8*
COC(=O)COc1ccc(-c2nccc(-c3ccc(Br)cc3)n2)cc1	1.4	40.7*	-4.3	1.9	8.7	8.4	42.8*	7.8
CCOC(=O)Cc1csc(NC(=O)CSc2nccn2C)n1	-10.5	1.1	-4.8	9.0	11.1	18.0	.	.
CC1=CC2C(C3C=CC2(C)C(=O)C3(C)O)C(C)(O)C1=O (centres undefined)	-14.7	13.9	5.1	11.0	0.1	27.2	.	.
N/C(=N\OC(=O)c1cccc([N+](=O)[O-])c1)c1ccccn1	13.1	-169.5	-22.3	-173.3	-7.9	-37.0	.	.
CCC(CO)Oc1cc(NCc2ccc(O)cc2)c2ncn(C(C)C)c2c1 (centres undefined)	-2.6	2.2	-17.2	1.5	-9.2	7.4	.	.
CCOC(=O)c1cc2c(c(CCO)n1)[C@H](CCO)N(S(=O)C(C)(C)C)C2 (some centres undefined)	18.9	2.5	8.7	-11.4	1.4	-37.0	.	.
COc1ccc(OCc2n(CC(=O)OC3CC(C)CCC3C(C)C)c3ccccc3[n+]2C)cc1 (centres undefined)	-52.9*	95.2*	-3.3	100.0*	81.7*	64.3*	-5.0	102.9*	Mdm2 MdmX conf=102.5*
Cc1cccc(-n2c(CNC(=O)c3ccc(S(=O)(=O)N4CCCCC4)cc3)n[nH]c2=S)c1	4.1	-10.0	0.6	-2.1	1.7	12.3	.	.
CC(=O)n1c(-c2ccccc2)c(CO)c2ccccc21	9.7	4.8	8.2	-13.5	9.0	5.2	.	.
Cn1cc(CN2CCC(C(=O)NC(c3ccc(F)cc3)c3ccc4ccccc4n3)CC2)c2ccccc21 (centres undefined)	-0.2	91.6*	45.0	101.0*	.	6.6	-2.7	106.3*
CN(C)S(=O)(=O)c1ccc(N2CCCC2)c(C(=O)NNC(=O)c2ccc(F)cc2)c1	-11.3	11.9	3.5	6.6	-10.3	-1.0	.	.
COc1ccc(CNC(=O)Cn2cnc3c(=O)n(C)c(=O)n(C)c32)cc1	3.2	41.9*	1.2	8.2	20.1	-4.9	35.9	-7.5
Cc1ccc2nc(-c3ccncc3)c(Nc3ccccc3)n2c1	-5.6	7.5	11.7	-1.7	2.4	14.6	.	.
NC(=O)c1ccc(NS(=O)(=O)c2ccc(Br)s2)cc1	10.6	2.4	1.0	3.1	-8.4	-2.6	.	.
O=C(c1cc(C2CC2)nc2ccc(Br)cc12)N1N=C(C(F)F)CC1(O)C(F)F (centres undefined)	-14.4	57.2*	1.5	59.8*	8.5	13.0	35.1	65.3*
c1ccc(-c2c(-c3ccccc3)n(Cc3ccco3)c3ncnc(NCCCn4ccnc4)c23)cc1	-6.2	49.3*	37.6	37.3	6.2	21.6	34.0	100.9*
SMILES	KKLEB tox	HIF-2a inh	Shn3 inh set2	Peg3 promoter	TRPM1 prom inh	CF NFkB block	HIF-2a conf	HIF-1a counter	others
O=c1c2c3nc4ccccc4nc3n(Cc3ccccc3)c2ncn1Cc1ccco1	3.4	43.6*	44.6	75.7*	3.7	10.7	-2.4	78.2*
C[C@@H]1CN([C@@H](C)CO)C(=O)c2cc(NC(=O)C3CC3)ccc2O[C@@H]1CN(C)Cc1ccc(Cl)c(Cl)c1	7.5	7.3	12.9	8.5	5.0	-3.8	.	.
O=C(c1ccc(Br)cc1)C(CN1CCOCC1)c1ccccc1 (centres undefined)	-64.5*	70.1*	96.2*	49.9	40.1	62.1*	-10.3	-31.2
COC(=O)C1=C(C)N(Cc2ccccc2)C(=NCc2cc(OC)c(OC)c(OC)c2)N[C@H]1c1ccccc1	.	.	0.7	.	-1.2	.	.	.
NC(Cc1ccccc1)c1csc(NC(=O)c2cccc(OC(F)(F)F)c2)n1 (centres undefined)	-10.6	64.7*	-1.4	99.3*	.	-10.4	5.9	106.2*
COc1ccc(N(C(=O)CCl)C(C(=O)NCCc2ccccc2)c2cccs2)cc1 (centres undefined)	-92.1*	96.4*	95.7*	105.1*	88.3*	90.2*	98.2*	106.9*
Cc1nc2ccc(N)cc2c(=O)n1Cc1ccc(Cl)cc1	-2.5	-63.8	-21.9	-57.6	-14.7	11.2	.	.
O=C(CSc1nc(C2CC2)nc2ccccc12)Nc1ccccc1	-14.7	7.6	-8.7	24.9	5.6	38.5	.	.
CN1CCN(CC(O)COc2ccccc2)CC1 (centres undefined)	4.6	7.9	8.6	5.1	5.4	-2.0	.	.
Cc1cc(C(=O)Nc2ccc(CC(=O)O)cc2)c(C)o1	5.4	48.5*	3.6	-17.1	10.7	-17.6	60.4*	44.0
Cn1nnnc1Sc1ncnc2scc(-c3ccc(F)cc3)c12	-45.0	77.6*	92.7*	96.8*	82.6*	60.3*	.	.	Mdm2 MdmX conf=103.0*
COc1cc2c(c(OC)c1OC)-c1ccc(NC(=O)c3ccc(F)cc3)c(=O)cc1[C@@H](NC(C)=O)CC2	-5.9	27.0	13.5	36.4	13.0	16.3	.	.
CCc1ccc2c(c1)/C(=C/C(=O)c1cccs1)C(=O)N2	-24.2	74.7*	80.0	-24.5	70.1*	24.0	60.8*	103.2*
COc1ccc(Cl)cc1-c1cc(C(=O)NCc2ccccc2)[nH]n1	1.8	21.4	0.1	9.4	.	-43.3	.	.

Screening data (PubChem BioAssay)
